Assay results reported in PubChem BioAssay AID1159580 (chemical genetic matrix, 2015).
Screen size: about 5,500 compounds; about 2,000 (36%) were called active. Roughly 18% stayed inconclusive and do not appear here. Rule as the data show it: active = normalized growth mostly below about 0.91 (no sharp cut-off); inconclusive = no clear call, values can overlap the other calls; inactive = mostly above about 0.92. The list shows a part of the results.

Experiment: chemical genetic growth profiling, strain panel (AID 1159580);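 also: tested at 20 µM; growth read once vehicle control cultures reached saturation at 30 °C; 1 = growth at the plate median or of vehicle wells; lower values mean less growth of the strain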
Conditions: growth OD

Measured: normalized growth

CN1CC(=O)N=C1N
inactive: S. cerevisiae deletion strains, locus YJR043C, strain POL32, hits give low values 1.01 | S. cerevisiae deletion strains, locus YJR066W, strain TOR1, hits give low values 0.902 | S. cerevisiae deletion strains, locus YJR075W, strain HOC1, hits give low values 1.01 | S. cerevisiae deletion strains, locus YKL009W, strain mrt4, hits give low values 1.05 | S. cerevisiae deletion strains, locus YKL068W, hits give low values 0.996 | S. cerevisiae deletion strains, locus YKL085W, strain MDH1 (second series), hits give low values 0.998 | S. cerevisiae deletion strains, locus YKL085W, strain MDH1, hits give low values 0.998 | S. cerevisiae deletion strains, locus YKL160W, strain elf1, hits give low values 1.01 | S. cerevisiae deletion strains, locus YKR001C, strain vps1, hits give low values 1.01 | S. cerevisiae deletion strains, locus YKR026C, strain gcn3, hits give low values 0.994 | S. cerevisiae deletion strains, locus YKR091W, strain srl3, hits give low values 1.02 | S. cerevisiae deletion strains, locus YLL001W, strain dnm1, hits give low values 1.01 | S. cerevisiae deletion strains, locus YLL026W, hits give low values 1.02 | S. cerevisiae deletion strains, locus YLL041C, strain sdh2, hits give low values 1.02 | S. cerevisiae deletion strains, locus YLR027C, strain aat2, hits give low values 1.03 | S. cerevisiae deletion strains, locus YLR039C, strain RIC1, hits give low values 1.04 | S. cerevisiae deletion strains, locus YLR058C, strain SHM2, hits give low values 1.01 | S. cerevisiae deletion strains, locus YLR102C, strain apc9, hits give low values 0.992 | S. cerevisiae deletion strains, locus YLR113W, strain HOG1, hits give low values 0.94 | S. cerevisiae deletion strains, locus YLR221C, strain rsa3, hits give low values 1.05 | S. cerevisiae deletion strains, locus YLR258W, strain gsy2, hits give low values 1.03 | S. cerevisiae deletion strains, locus YLR262C, strain YPT6 (second series), hits give low values 1.09 | S. cerevisiae deletion strains, locus YLR262C, strain YPT6, hits give low values 1.08 | S. cerevisiae deletion strains, locus YLR268W, strain sec22, hits give low values 0.977 | S. cerevisiae deletion strains, locus YLR320W, strain mms22, hits give low values 1.07 | S. cerevisiae deletion strains, locus YLR330W, strain CHS5, hits give low values 1.01 | S. cerevisiae deletion strains, locus YLR342W, strain FKS1 (second series), hits give low values 0.984 | S. cerevisiae deletion strains, locus YLR342W, strain FKS1, hits give low values 1.03 | S. cerevisiae deletion strains, locus YLR357W, strain rsc2, hits give low values 1.01 | S. cerevisiae deletion strains, locus YLR370C, strain arc18, hits give low values 1.02 | S. cerevisiae deletion strains, locus YLR371W, strain rom2, hits give low values 0.985 | S. cerevisiae deletion strains, locus YLR384C, strain iki3, hits give low values 1.01 | S. cerevisiae deletion strains, locus YLR418C, strain cdc73, hits give low values 0.98 | S. cerevisiae deletion strains, locus YML016C, strain PPZ1, hits give low values 1.01 | S. cerevisiae deletion strains, locus YML032C, strain rad52, hits give low values 0.987 | S. cerevisiae deletion strains, locus YML120C, strain ndi1, hits give low values 1.03 | S. cerevisiae deletion strains, locus YML124C, strain tub3, hits give low values 0.992 | S. cerevisiae deletion strains, locus YMR058W, strain fet3, hits give low values 1.04 | S. cerevisiae deletion strains, locus YMR078C, strain ctf18, hits give low values 1 | S. cerevisiae deletion strains, locus YMR125W, strain sto1, hits give low values 1.02 | S. cerevisiae deletion strains, locus YMR129W, hits give low values 1.01 | S. cerevisiae deletion strains, locus YMR205C, strain PFK2, hits give low values 1.08 | S. cerevisiae deletion strains, locus YMR223W, strain ubp8, hits give low values 0.992 | S. cerevisiae deletion strains, locus YMR231W, strain pep5, hits give low values 1.01 | S. cerevisiae deletion strains, locus YMR307W, strain GAS1, hits give low values 0.998 | S. cerevisiae deletion strains, locus YNL067W, strain RPL9B, hits give low values 1.01 | S. cerevisiae deletion strains, locus YNL071W, strain lat1, hits give low values 1.03 | S. cerevisiae deletion strains, locus YNL128W, strain TEP1, hits give low values 1.04 | S. cerevisiae deletion strains, locus YNL183C, strain NPR1, hits give low values 0.893 | S. cerevisiae deletion strains, locus YNL209W, strain ssb2, hits give low values 1.03 | S. cerevisiae deletion strains, locus YNL233W, strain BNI4, hits give low values 1.01 | S. cerevisiae deletion strains, locus YNL248C, strain rpa49, hits give low values 1.02 | S. cerevisiae deletion strains, locus YNL250W, strain rad50, hits give low values 0.996 | S. cerevisiae deletion strains, locus YNL271C, strain bni1, hits give low values 0.991 | S. cerevisiae deletion strains, locus YNL298W, strain CLA4, hits give low values 0.988 | S. cerevisiae deletion strains, locus YNL307C, strain MCK1, hits give low values 0.98 | S. cerevisiae deletion strains, locus YNL322C, strain KRE1 (second series), hits give low values 1.02 | S. cerevisiae deletion strains, locus YNL322C, strain KRE1, hits give low values 1.01 | S. cerevisiae deletion strains, locus YNR049C, strain mso1, hits give low values 1.01 | S. cerevisiae deletion strains, locus YNR052C, strain pop2, hits give low values 0.991 | S. cerevisiae deletion strains, locus YOL012C, strain htz1 2.03 | S. cerevisiae deletion strains, locus YOL147C, strain pex11, hits give low values 0.99 | S. cerevisiae deletion strains, locus YOR001W, strain rrp6, hits give low values 1.02 | S. cerevisiae deletion strains, locus YOR061W, strain CKA2, hits give low values 1.01 | S. cerevisiae deletion strains, locus YOR069W, strain VPS5, hits give low values 1.01 | S. cerevisiae deletion strains, locus YOR070C, strain gyp1, hits give low values 1.03 | S. cerevisiae deletion strains, locus YOR080W, strain dia2, hits give low values 1.02 | S. cerevisiae deletion strains, locus YOR083W, strain WHI5, hits give low values 1.01 | S. cerevisiae deletion strains, locus YOR106W, strain vam3, hits give low values 1.02 | S. cerevisiae deletion strains, locus YOR136W, strain idh2, hits give low values 0.996 | S. cerevisiae deletion strains, locus YOR144C, strain elg1, hits give low values 0.997 | S. cerevisiae deletion strains, locus YOR184W, strain ser1, hits give low values 1.03 | S. cerevisiae deletion strains, locus YOR231W, strain MKK1, hits give low values 0.964 | S. cerevisiae deletion strains, locus YOR265W, strain rbl2, hits give low values 1.01 | S. cerevisiae deletion strains, locus YOR270C, strain vph1, hits give low values 1.11 | S. cerevisiae deletion strains, locus YOR290C, strain snf2, hits give low values 1.02 | S. cerevisiae deletion strains, locus YOR316C, strain cot1, hits give low values 0.993 | S. cerevisiae deletion strains, locus YPL051W, strain arl3, hits give low values 1.02 | S. cerevisiae deletion strains, locus YPL055C, strain LGE1, hits give low values 1.03 | S. cerevisiae deletion strains, locus YPL078C, strain atp4, hits give low values 1.02 | S. cerevisiae deletion strains, locus YPL106C, strain sse1, hits give low values 1.02 | S. cerevisiae deletion strains, locus YPL240C, strain hsp82, hits give low values 1.02 | S. cerevisiae deletion strains, locus YPL256C, strain CLN2, hits give low values 0.946 | S. cerevisiae deletion strains, locus YPR119W, strain clb2, hits give low values 0.991 | S. cerevisiae deletion strains, locus YPR141C, strain kar3, hits give low values 0.989 | S. cerevisiae deletion strains, locus YPR163C, strain tif3, hits give low values 0.982 | S. cerevisiae deletion strains, locus YPR167C, strain met16, hits give low values 0.979 | S. cerevisiae deletion strains, strain wtn01, hits give low values 0.974 | S. cerevisiae strains, strain wild type, hits give low values 1.01
